# TrxR1 substrate = substrates of rat thioredoxin reductase 1; O89049; purified TrxR1 substrate turnover, NADPH consumption readout; Potency, µM (highest dose often 114 µM), for inactives: top-dose activity change, negative = substrate turnover; 0.01% of 390,000 active; AID 588456; note: nearly all actives have a fitted effect of over 50% in size
#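 Rat TrxR1, dispensed at 90 nM, was prereduced with 400 uM NADPH (final) for 5 min at ~22 deg C, then incubated with compound 15 min before 400 uM selenite. A first-read NADPH fluorescence drop versus no-compound background flagged substrates.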
# IDH1 R132H inh = inhibitors of human mutant IDH1 R132H; Potency, µM (doses to about 76.6 µM), for the others: at the highest dose activity change, negative = inhibition, hits mostly inhibitors; IDH1-R132H enzyme, NADPH consumption, diaphorase/resazurin fluorescence; 0.093% of 390,000 active; note: nearly all actives have a fitted effect of over 65% in size
#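 IDH1-R132H (0.5 ug/mL) preincubated 30 min with compound, then NADPH (0.016 mM) and alpha-KG (2 mM) added; 80 min at RT, pH 7.5. Remaining NADPH coupled via diaphorase/resazurin to fluorescence (540/590 nm); concentration-response curves normalized to no-enzyme control.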
# TrxR1 inh = inhibitors of rat thioredoxin reductase 1. recombinant rTrxR1, NADPH fluorescence consumption, selenite substrate. Potency, µM (doses to about 114 µM), without a hit: at the top dose activity change, negative = inhibition, usual class: inhibitors. 1% of 390,000 active. AID 588453; note: nearly all actives have a fitted effect of over 65% in size
#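 Rat TrxR1 (90 nM in the dispensed reagent) was pre-reduced with 400 uM NADPH for 5 min at room temperature, then incubated with compound for 15 min. After 400 uM selenite was added, NADPH fluorescence (Ex 340/Em 450 nm) was followed for 8 min.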
# Sfp PPTase inh = Sfp phosphopantetheinyl transferase inhibition. AID 1490. Q9F4F7. 3.5% of 310,000 active. Biochemical Sfp PPTase activity, qHTS. Potency, µM, without a hit: largest response in the series, negative = inhibition, hits mostly inhibitors;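 note: the enzyme is Sfp with the accession as filed and its product quenches rhodamine fluorescence; 0% = enzyme reaction without inhibitor and -100% = no enzyme wells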
#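 Fluorescence-quenching assay: 15 nM Sfp-PPTase preincubated 15 min at room temperature with compound, then 5 uM rhodamine-CoA and 12.5 uM BHQ-2-labelled YbbR peptide added. Fluorescence (ex 525/em 598 nm) read at start and after 30 min; difference gives rate.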
# VDR inh = vitamin D3 receptor (human) inhibition; Potency, µM, without a hit: max response, negative = inhibition, hits mostly inhibitors; 0.93% of 400,000 active; AID 504847; P11473; VDR-SRC2-3 peptide fluorescence polarization, 2 h
# Target sequence (P11473 whole entry, looked up): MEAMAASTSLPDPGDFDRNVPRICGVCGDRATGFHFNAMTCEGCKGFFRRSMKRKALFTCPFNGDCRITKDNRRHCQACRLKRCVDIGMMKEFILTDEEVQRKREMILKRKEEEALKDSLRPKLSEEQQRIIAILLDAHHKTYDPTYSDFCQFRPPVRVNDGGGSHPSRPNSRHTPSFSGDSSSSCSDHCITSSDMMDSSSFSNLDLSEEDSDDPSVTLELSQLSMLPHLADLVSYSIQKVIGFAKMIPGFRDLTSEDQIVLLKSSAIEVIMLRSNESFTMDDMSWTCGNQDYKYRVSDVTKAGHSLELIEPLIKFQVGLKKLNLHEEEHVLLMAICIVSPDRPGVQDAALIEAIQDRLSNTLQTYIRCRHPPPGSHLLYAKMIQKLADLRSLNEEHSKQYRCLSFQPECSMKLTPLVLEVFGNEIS
#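 Two reagent solutions held at 4 deg C in the dark were dispensed, compounds pinned at 23 nl, and the mixture incubated 2 h at room temperature. Read-out: fluorescence polarization of VDR–SRC2-3 peptide binding.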
# PLK1 PBD inh = PLK1 (human) polo-box domain binding inhibition; P53350; Plk1 PBD binding of FITC phosphopeptide, fluorescence polarization; Potency, µM, inactives show max response, negative = inhibition, usual class: inhibitors; 2.8% of 360,000 active; AID 720504; note: series mostly up to about 57 µM; nearly all actives have a fitted effect of over 65% in size
# Active calls of the source: *; ? = inconclusive; nt = no result shown; [ ] = another dose, or the depositor's remark. This is a sample that favours compounds with a hit; in the whole collection about 5.2% have one here. Calls come from the whole dose curve; as a rule, active = well fitted curve in the direction sought with a large enough effect; inconclusive = small, poorly fitted or top-dose-only effect, or another doubt; inactive = no such curve, though single readings can be large; an effect the other way counts as inactive or inconclusive. Unless noted, % is set by controls: 0 for no effect and ±100 for the full control effect; potency is the fitted concentration of half-maximal effect.
SMILES,TrxR1 substrate,IDH1 R132H inh,TrxR1 inh,Sfp PPTase inh,VDR inh,PLK1 PBD inh
CCN(CC)c1ccc(NC(=S)NC(=O)c2cccs2)cc1,-7.1%[57.1 µM],-5.2%,79.4µM*,?,?,-7.8%
CCOC(=O)c1c(NC(=O)CCC(=O)O)sc2c1CCCCC2,-4.8%,-9.1%,-11.2%,?,?,6.7µM*
COc1ccc(OC(C)C(=O)Nc2cccc(OC)c2)cc1 (stereo not drawn),1.1%,6.3%,-7.8%,-10.9%,0.7%,-6.3%
CCNc1nc(NCC)nc(N/N=C/c2ccc([N+](=O)[O-])o2)n1,-17.2%,3.2%,44.7µM*,-11.3%,-5.1%,2.2%
NC(=O)NC(=O)COC(=O)CCCSc1nc2ccccc2s1,-14.6%,-6.3%,-28.2%,-2.9%,-1.1%,21.2µM*
COC(=O)NC(c1cccc(C)c1)[C@@]1(C(=O)OC)CCCC1=O (stereo partly drawn),nt,nt,nt,18.1%,nt,nt
CCOC(=O)c1ccc(NC2=CC(=O)C(=O)c3ccccc32)cc1,-6.7%,8.5%,9.3%,50.1µM*,-29.7%,-27.1%
CCOC(=O)C1=C(N)OC2=C(C(=O)CC(C)(C)C2)C1c1cccnc1 (stereo not drawn),-1.6%,18.9%,-3.5%,6.1%,-6.6%,-4.1%
O=C(NC(=S)Nn1cnnc1)c1ccccc1Br,1.4%,-3.1%,5.3%,25.1µM*,?,29.9µM*
S=c1nc(C2COc3ccccc3O2)[nH][nH]1 (stereo not drawn),1.8%[57.1 µM],3.8%,-3.9%[57.1 µM],22.4µM*,?,?
COC(=O)Cn1c(Cc2ccccc2)nc2ccccc21,-5.5%,0.0%,3.5%,12.1%,-19.3%,5.97µM*
CC(=O)c1ccc(N2CCN(C(=O)C3CCCN(S(=O)(=O)c4c(C)[nH]c(=O)[nH]c4=O)C3)CC2)cc1 (stereo not drawn),-3.8%[57.1 µM],-5.3%,8.0%[57.1 µM],12.1%,?,15µM*
Cc1nc(-c2ccccn2)nc(SCC(=O)c2ccccc2)c1Cl,0.5%[57.1 µM],-0.1%,12.5%,3.7%,-12.1%,?
Cc1cc(SCNC(=O)c2ccccc2)ncn1,7.5%,1.4%,?,25.1µM*,-8.7%,-24.8%
O=C(O)c1ccc(N/N=C/C2=Cc3ccccc3OC2)cc1,-17.2%,-1.8%,?,-4.1%,-18.4%,23.8µM*
COc1ccccc1NCCC(=O)O,1.0%,-21.5%,-2.3%,10.4%,-12.1%,-5.2%
CC(/C=C/c1ccco1)=N/NC(=O)c1ccccc1Cl,12.3%[57.1 µM],0.3%,15.8µM*,35.5µM*,?,-25.0%
COc1ccc(CNC(=O)C(=O)NCc2cccnc2)cc1,10.1%[57.1 µM],14.9%,14.1%,4.2%,19.2%,5.5%
Cc1ccc(-c2nn(-c3ccccc3)cc2C(=O)O)o1,nt,nt,nt,-100.5%,nt,nt
CCOC(=O)C(CCc1ccccn1)c1ccccc1 (stereo not drawn),4.0%[57.1 µM],9.1%,8.4%[57.1 µM],nt,-23.6%,-8.8%
COc1ccccc1N1CCN(Cc2cc(=O)c(OCC(=O)NC(C)C)co2)CC1,8.7%[57.1 µM],-7.8%,0.4%[57.1 µM],6.7%,?,9.47µM*
CSCCOC(=O)c1[nH]c2c(c1C)C(=O)CC(c1ccco1)C2 (stereo not drawn),4.6%[57.1 µM],-7.0%,-10.7%[57.1 µM],44.7µM*,-14.1%,-28.7%
COc1ccc(/C=C/c2ccc3ccccc3n2)cc1OC,59.6%,nt,-6.6%,nt,nt,nt
COCCn1c(SCc2cccnc2)nnc1-c1ccco1,2.6%,14.0%,?,20µM*,0.1%,-5.9%
CCc1ccc2c(c1)C(NC(C)=O)C(=O)N2CC (stereo not drawn),7.6%,16.2%,5.1%,56.2µM*,-1.6%,2.8%
SMILES,TrxR1 substrate,IDH1 R132H inh,TrxR1 inh,Sfp PPTase inh,VDR inh,PLK1 PBD inh
Cc1ccc(S(=O)(=O)NCC(=O)N(c2ccccc2)C(C(=O)NCc2ccccc2)c2ccco2)cc1 (stereo not drawn),-7.4%,-5.9%,3.9%,79.4µM*,8.0%,-8.1%
CN=Cc1sc2ccccc2c1O,5.6%,-2.0%,19.9%,-2.0%,-3.0%,-5.2%
COc1ccccc1CNC(=O)c1cc2c(-c3ccc(Cl)cc3)nn(C)c2s1,2.0%,0.0%,4.8%,nt,1.8%,nt
COc1ccc(C(=O)N/C(=C/c2cccnc2)C(=O)Nc2cccc(C(C)=O)c2)cc1OC,10.2%[57.1 µM],9.8%,6.5%[57.1 µM],16.8%,-14.0%,29.9µM*
COc1ccccc1NC(=S)NCC1CCCCC1,0.1%,-6.5%,-5.1%,18.9%,?,5.97µM*
CC(NCc1ccccc1Cl)C(=O)Nc1ccc(S(=O)(=O)N2CCCC2)cc1 (stereo not drawn),-3.7%,0.9%,-6.3%,56.2µM*,1.7%,-0.2%
Clc1ccc2nc(-c3ccncc3)cc(-c3ccccc3)c2c1,5.5%[57.1 µM],-1.4%,5.2%,9.7%,-0.5%,0.1%
Cc1cccc(-c2n[nH]c(=S)n2Cc2ccccc2)c1,2.2%,9.5%,-15.2%,79.4µM*,0.2%,-12.5%
COc1ccc(C)cc1S(=O)(=O)Nc1cccc(-c2ccc(N3CCCCCC3)nn2)c1,6.4%[57.1 µM],-5.7%,23.7%[57.1 µM],5.8%,?,16.8µM*
O=S(=O)(c1ccc(Cl)cc1)c1ccccn1,11.1%,-3.5%,26.0%,-10.7%,32.4%,-5.9%
CC(C)CSc1oc(-c2ccco2)nc1S(=O)(=O)c1ccc(Br)cc1,7.8%,-4.5%,14.0%,nt,-1.9%,nt
CCCNC(=O)c1nc(C)n(-c2ccc([N+](=O)[O-])cc2)n1,2.6%[57.1 µM],0.1%,8.7%[57.1 µM],12.6%,8.3%,26.7µM*
CCOC(=O)N1CCN(C(=O)C2CCN(C(=O)c3ccccc3C)CC2)CC1,6.1%,0.4%,2.51µM*,nt,22.4µM*,3.36µM*
COCO[C@H]([C@@H](C)C=C(Br)Br)[C@@H](C)COCc1ccc(OC)cc1,1.6%,nt,13.4%,-4.8%,-7.5%,nt
Cc1ccc(NC(=O)CCN2C(=O)c3cccc4cccc(c34)C2=O)cc1,5.5%,-2.1%,30.2%,-18.5%,12.9%,-10.8%
CN(C)C(=O)CNc1n[nH]c(=S)[nH]c1=O,-9.4%,0.0%,-34.2%,20µM*,-15.1%,1.8%
CCOc1ccccc1CNC(=O)Cc1ccc(NC(=O)N2CCCCc3ccccc32)cc1,-0.1%[57.1 µM],2.5%,9.0%[57.1 µM],nt,13.8%,nt
CCOC(=O)c1ccc(-n2c(CN(CC)CC)nc3ccc([N+](=O)[O-])cc3c2=O)cc1,0.5%,2.3%,?,22.4µM*,?,?
CN(C)C1=NC(=O)/C(=C/c2ccc(-c3ccc(S(N)(=O)=O)cc3)o2)S1,nt,nt,nt,35.5µM*,nt,nt
COc1cc(/C=C/c2ccc(O)cc2)cc(OC)c1,4.8%,-4.9%,16.2%,56.2µM*,-0.1%,-6.4%
CN(C)S(=O)(=O)c1ccc(NCC2COc3ccccc3O2)c([N+](=O)[O-])c1 (stereo not drawn),-13.2%,2.9%,-7.2%,14.4%,?,29.9µM*
CC1=CC(=O)C2C(C)(C)CCC[C@@]2(C)[C@@]1(O)CCc1ccoc1 (stereo partly drawn),nt,nt,nt,-7.5%,50.1µM*,nt
O=C(c1csc(Nc2ccccc2Cl)n1)N1CCCC1,2.4%,4.1%,-18.0%,79.4µM*,-3.4%,-19.5%
